The results in this text go back to PubChem BioAssay.

The subject of assay [1] is Human papillomavirus type 1a protein E7 (residues 44-93). Briefly: HPV1a E7 fragment binders on microarrays, primary screen, biochemical, small-molecule microarray, residues 44-93, 635 nm fluorescence (AID 1108).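 Note: E7 fragment applied at 1 µg/mL in TBST for 1 h at 4 C; score combines spot fluorescence with its signal to noise ratio.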 The note with it: small-molecule microarray binding, fluorescence 635 nm; higher = more signal.
The nature of assay [2]: modulators of HCV replicon luciferase signal, primary screen, HCV replication inhibitor project, Huh7 cells, luciferase reporter (AID 1109).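 Note: huh7 hepatoma cells harbouring a luciferase neomycin HCV replicon reporter; luciferase luminescence as measure of HCV replicon replication; test concentration not given here.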 To be noted: 48 h, higher = more signal. For orientation: Replicon systems follow genome replication, usually without infectious particles.
Assay [3] deals with Left-right determination factor 2 (Homo sapiens) (UniProt O00292). The experiment in a line: LEFTY2 binders on small-molecule microarrays, primary screen, biochemical, small-molecule microarray, 635 nm fluorescence scan (AID 1110). The note with it: LEFTY2 binding, higher = more signal.
Assay [4] has as its target Calmodulin-1 (Homo sapiens) (UniProt P0DP23). Briefly: CALM1 binders on microarrays, EGTA buffer, profiling panel, biochemical, small-molecule microarray, Cy5-labelled CALM1 (AID 1111).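 Note: labelled calmodulin applied in Tris saline Tween buffer holding calcium plus EGTA and DTT.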 To be noted: Cy5-CALM1 binding fluorescence, higher = more signal.
Assay [5] shares this target. The experiment in a line: calcium-bound CALM1 binders on microarrays, profiling panel, artefact control for SMM control-protein annotation, biochemical, small-molecule microarray, Cy5-labelled CALM1, plus calcium (AID 1112).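 Note: score merges spot fluorescence with signal to noise from triplicate slides.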 The note with it: Cy5-CALM1 binding fluorescence, higher = more signal.
Assay [6] in a line: small-molecule microarray binders of probe aWnt5a, primary screen, biochemical, biotinylated probe, 635/667 nm fluorescence (AID 1113).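 Note: score merges 667 nm fluorescence intensity with signal-to-noise per printed feature.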 The note with it: higher = more signal.
Assay [7] is described as follows: small-molecule microarray binders of probe aShh, primary screen, biochemical, biotinylated probe, 635/667 nm fluorescence (AID 1114).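 Note: probe is biotin-labelled aShh protein from a stem cell growth factor screen; measures binding of labelled protein to compounds printed on the slide; score merges feature fluorescence at 667 nm with signal-to-noise.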 The note with it: higher = more signal.
Assay [8] is described as follows: small-molecule microarray binders of probe aNog, primary screen, biochemical, biotinylated probe, 635/667 nm fluorescence (AID 1115).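 Note: probe is biotinylated aNog protein used at 0.15 µg/mL for 1 h at 4 C; z-score combines 667 nm fluorescence of each spot with its signal to noise.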 The note with it: higher = more signal.
Assay [9] has as its target Torsin-1A-interacting protein 1 (Homo sapiens) (UniProt Q5JTV8). Briefly: LAP1 binders from COS7 cell lysate, primary screen, small-molecule microarray, 635/667 nm fluorescence (AID 1116). To be noted: COS7-hLAP1 lysate binding, 635 nm fluorescence, higher = more signal.
The target in assay [10] is Alpha-bungarotoxin (Bungarus multicinctus) (UniProt P60615). The experiment in a line: alpha-bungarotoxin binders on microarray, profiling panel, artefact control for SMM control protein annotation, biochemical, small-molecule microarray, Alexa647 label, 635/667 nm fluorescence (AID 1117). To be noted: alpha-BTX-A647 binding fluorescence, higher = more signal.

The structures appear in SMILES notation.

Sequence of Left-right determination factor 2 (Homo sapiens) (O00292 whole entry, looked up): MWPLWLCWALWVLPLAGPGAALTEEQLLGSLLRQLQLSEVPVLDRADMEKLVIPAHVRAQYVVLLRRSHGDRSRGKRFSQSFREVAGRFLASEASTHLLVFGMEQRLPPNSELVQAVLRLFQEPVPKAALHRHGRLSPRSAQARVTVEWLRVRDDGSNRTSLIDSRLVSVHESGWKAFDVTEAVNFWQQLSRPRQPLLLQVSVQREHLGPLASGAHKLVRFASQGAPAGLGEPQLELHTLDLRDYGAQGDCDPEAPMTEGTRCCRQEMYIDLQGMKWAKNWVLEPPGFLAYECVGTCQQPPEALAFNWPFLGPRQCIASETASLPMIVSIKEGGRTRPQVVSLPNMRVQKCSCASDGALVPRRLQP
Sequence of Torsin-1A-interacting protein 1 (Homo sapiens) (Q5JTV8 whole entry, looked up): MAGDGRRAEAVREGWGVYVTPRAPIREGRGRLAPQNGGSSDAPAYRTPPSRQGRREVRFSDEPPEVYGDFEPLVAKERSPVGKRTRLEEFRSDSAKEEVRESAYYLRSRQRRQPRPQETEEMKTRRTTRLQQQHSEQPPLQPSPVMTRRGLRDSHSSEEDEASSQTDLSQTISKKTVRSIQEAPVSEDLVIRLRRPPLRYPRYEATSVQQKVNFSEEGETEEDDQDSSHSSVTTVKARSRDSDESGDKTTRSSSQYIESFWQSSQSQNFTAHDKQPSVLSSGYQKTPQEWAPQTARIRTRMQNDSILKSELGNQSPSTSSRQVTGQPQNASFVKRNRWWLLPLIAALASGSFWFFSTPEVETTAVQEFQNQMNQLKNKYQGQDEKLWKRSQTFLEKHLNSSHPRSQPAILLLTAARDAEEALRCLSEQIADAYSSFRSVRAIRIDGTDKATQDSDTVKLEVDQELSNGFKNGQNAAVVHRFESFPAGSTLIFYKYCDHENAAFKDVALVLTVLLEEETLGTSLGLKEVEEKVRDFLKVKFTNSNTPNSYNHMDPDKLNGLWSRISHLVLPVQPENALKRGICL
Sequence of Alpha-bungarotoxin (Bungarus multicinctus) (P60615 whole entry, looked up): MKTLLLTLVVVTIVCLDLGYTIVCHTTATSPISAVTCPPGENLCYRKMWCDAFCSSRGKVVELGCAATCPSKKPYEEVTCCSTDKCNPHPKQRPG

As to `CC1CC/C=C\[C@H]2OC34C=CCN(CCN5CCOCC5)C(=O)[C@H]3N(CCCCCCO)C(=O)[C@@H]4C2C(=O)O1` (stereo not given in full), the composite z-score in assay [1] was -1.14; in assay [3], -1.12; in assay [4], -0.482; in [5], -0.42; in assay [6], -0.232; in [7] it was -0.154. Also, the composite z-score was -0.305 in assay [8], -0.933 in assay [9] and -0.307 in assay [10]. The z-score in assay [2] is -0.709.
`CC(C)CNC(=O)[C@@H]1c2ccccc2C(=O)N(CC23CC4CC(CC(C4)C2)C3)[C@H]1c1ccc(CO)cc1`: the composite z-score in assay [1] is 1.34; in assay [3], 0.0408; in assay [4], 0.725; in assay [5] it was 0.769; in assay [6], -0.0685; in assay [7], 0.14. The composite z-score is -0.436 in assay [8], 0.862 in assay [9] and 1.15 in assay [10]. In addition, the z-score in [2] was -1.05.
Consider `Cc1ccc(S[C@]2(C(=O)NCC(F)(F)F)CC(=O)N(C3CCCCC3)[C@@H]2c2ccc(CO)cc2)cc1`, for which the composite z-score is 0.82 in assay [1]; -0.431 in assay [3]; 1.26 in [4]; 0.27 in [5]; -0.1 in assay [6]; 0.0875 in assay [7]. Further, the composite z-score in assay [8] was -0.546; in [9] it was -0.163; in [10] it was 0.28. For the same compound, the z-score in [2] is -0.759.
In the case of `CCCC=C(CCC)[C@@H](NC(=O)c1ccccc1)c1ccc(C(=O)OC)cc1`, the composite z-score in [1] was 0.882; in assay [3], 0.898; in [4], -0.271; in [5], -0.52; in assay [6], 0.732; in [7], 0.318. Further, the composite z-score is 1.71 in assay [8], -0.171 in assay [9] and 0.303 in assay [10]. Further, the z-score in assay [2] is -1.32.
`COc1ccc([Si](C)(C)[C@H]2[C@H](CCn3cc([C@H](O)c4ccccc4)nn3)O[C@@]3(C(=O)N(C)c4c(Br)cc(C)cc43)[C@@H]2C)cc1`: the composite z-score in assay [1] was -0.0087; in assay [3], 0.285; in [4], 0.0287; in assay [5] it was -0.0094; in assay [6] it was -0.124; in [7] it was 0.0796. Further, the composite z-score in [8] was -0.411; in [9], 0.088; in assay [10], 0.14. For the same compound, the z-score in assay [2] was -4.19.
Turning to `Cc1ccc(S[C@]2(C(=O)NC3CC3)CC(=O)N(Cc3cc(C(F)(F)F)cc(C(F)(F)F)c3)[C@@H]2c2ccc(CO)cc2I)cc1`, the composite z-score in assay [1] was 0.769; in assay [3], -0.175; in assay [4], 0.102; in assay [5], -0.213; in assay [6], 0.472; in assay [7], -0.19. The composite z-score was 1.65 in [8], 0.0541 in assay [9] and 0.665 in assay [10]. In addition, the z-score in [2] is -1.67.
`COCCOC(=O)N1C(=O)[C@@]2(c3cc(C#CCCO)ccc31)[C@H](c1ccc(O)cc1)N1[C@H](c3ccccc3)[C@H](c3ccccc3)OC(=O)[C@H]1[C@@H]2C(=O)N1CCc2cc(OC)c(OC)cc2C1`: the composite z-score is 1.41 in assay [1]; 1.14 in assay [3]; 0.422 in assay [4]; -0.0529 in assay [5]; 0.129 in assay [6]; -0.153 in assay [7]. The composite z-score stood at 1.32 in [8], 1.13 in [9] and 1.11 in [10]. Also, in assay [2], the z-score is -0.561.
Regarding `CC(=O)NCCCC[C@@H]1NC(=O)[C@H]2C[C@@H](C(=O)NCCCCCC[N+](C)(C)C)[C@@H](c3ccc(O)cc3)N2C1=O`, the composite z-score was 1.4 in [1]; 0.62 in assay [3]; -0.183 in assay [4]; -0.906 in assay [5]; -0.107 in assay [6]; -0.153 in assay [7]. The values for the composite z-score in assay [8], in [9] and in assay [10] were 0.762, 0.611 and 0.472, respectively. The z-score in assay [2] was determined as 1.38.
For the compound `CCCCC(=C=CC[C@@H](O)c1cccc(OCCO)c1)CCO`, the composite z-score in assay [1] is -0.333; in assay [3], -0.125; in assay [4], -0.494; in assay [5] it was 0.181; in assay [6] it was -0.18; in assay [7], 0.0121. For the same compound, the values for the composite z-score in assay [8], in [9] and in assay [10] were -0.405, 0.297 and 2.16, respectively. The z-score in [2] is -0.165.
As for `CC(C)C[C@H]1NC(=O)[C@H](Cc2ccccc2)NC(=O)[C@@]23C(=O)N[C@@H](Cc4ccccc4)C2[C@H](C)[C@@]2(C)O[C@H]2C3/C=C/C/C=C\CNC1=O` (stereo not given in full), the composite z-score was -0.361 in assay [1]; 0.431 in [3]; -0.128 in assay [4]; 0.263 in assay [5]; -0.096 in assay [6]; -0.214 in assay [7]. The composite z-score is 0.3 in assay [8], 0.765 in assay [9] and 0.93 in assay [10]. Also, the z-score in [2] was -2.09.
For the compound `C=CCC(OC(C)=O)[C@@H]1[C@@H](N(Cc2ccc(-c3ccccc3)cc2)C(=O)c2cccc3ccccc23)c2cc(OCCCO)ccc2N1C(=O)c1ccc2ccccc2c1` (stereo not given in full), the composite z-score in assay [1] is 0.403; in assay [3], -0.0981; in assay [4], 0.187; in assay [5], 0.188; in assay [6], -0.0685; in assay [7], -0.399. For the same compound, the composite z-score in assay [8] is -0.258; in assay [9], -0.0482; in [10] it was 0.971. Besides, the z-score in [2] was -0.464.
For the compound `CC(C)CNC(=O)[C@@H]1c2ccccc2C(=O)N(C(C)C)[C@H]1c1ccc(CO)cc1`, the composite z-score was -0.043 in [1]; -0.269 in assay [3]; -0.451 in [4]; 0.0584 in assay [5]; -0.24 in assay [6]; -0.2 in [7]. Besides, the composite z-score in assay [8] was 0.49; in assay [9], 1.58; in assay [10], -0.75. Further, the z-score in assay [2] was -0.972.
Regarding `CC1(C)OC[C@@]23C=C(Br)[C@@H](C[C@H]12)[C@@]1(CO1)C3=O`, the composite z-score in [1] is 0.223; in [3], 0.841; in [4], 0.0619; in [5], -0.866; in [6], 0.0937; in assay [7], -0.0769. In addition, the composite z-score was -0.132 in [8], 0.0611 in assay [9] and 0.179 in [10]. The z-score in [2] is -1.33.
